Laboratory results: PubChem BioAssay (NCATS)
Inconclusive results are not listed. Where a call stands in place of a potency, no number is given. Active and inactive are the calls of the source. Calls come from the whole dose curve; tested in HEK293 reporter line.

assay: qHTS for Inhibitors of the Functional Ribonucleoprotein Complex (vRNP) of Lassa (LASV) Arenavirus: LASV Primary Screen - GLuc reporter signal (AID 1347082); details: LASV minigenome vRNP, Gaussia luciferase reporter; series mostly up to 57.5 µM; note: nearly all actives have a fitted effect of over 60% in size

SMILES | Potency
CO[C@@]1(NC(=O)CSC[C@@H](N)C(=O)O)C(=O)N2C(C(=O)O)=C(CSc3nnnn3C)CS[C@@H]21 | inactive
Nc1ncnc2c1ncn2[C@@H]1O[C@H](CO)[C@@H](O)[C@H]1O | inactive
COc1cc2c(Nc3ccc(Br)cc3F)ncnc2cc1OCC1CCN(C)CC1 | inactive
Cc1c[nH]c2ccccc12 | inactive
CC(=O)OCC(COC(C)=O)OC(C)=O | inactive
O=C(N[C@H](CO)[C@H](O)c1ccc([N+](=O)[O-])cc1)C(Cl)Cl | inactive
CN=C(NC#N)NCCSCc1nc[nH]c1C | inactive
C[N+](C)(C)CCCCCC[N+](C)(C)C | inactive
NS(=O)(=O)c1cc2c(cc1Cl)NC(CC1CCCC1)NS2(=O)=O (stereo not drawn) | inactive
CNC[C@H](O)[C@@H](O)[C@H](O)[C@H](O)CO | inactive
CC(=O)OC[C@H]1O[C@@H](OC(C)=O)[C@H](OC(C)=O)[C@@H]1OC(C)=O | inactive
NC(=O)NC1NC(=O)NC1=O (stereo not drawn) | inactive
CC[N+](CC)(CCNC(=O)C(=O)NCC[N+](CC)(CC)Cc1ccccc1Cl)Cc1ccccc1Cl | inactive
COc1ccc2c(c1)CCCC2=O | inactive
O=c1[nH]c(=O)n([C@H]2C[C@H](O)[C@@H](CO)O2)cc1I | inactive
CCN(CC)CCNC(=O)c1ccc(N)cc1 | inactive
Cc1cc(OI)c(C(C)C)cc1-c1cc(C(C)C)c(OI)cc1C | inactive
C[C@H](NC(CCc1ccccc1)C(=O)O)C(=O)N1CCC[C@H]1C(=O)O (stereo partly drawn) | inactive
CCCC(CCC)(C(=O)OCC)C(=O)OCC | inactive
CC(=O)OCC(=O)[C@@]1(OC(C)=O)[C@@H](C)C[C@H]2[C@@H]3C[C@H](F)C4=CC(=O)C=C[C@]4(C)[C@@]3(F)[C@@H](O)C[C@@]21C | inactive

SMILES | Potency
CCCCCCn1c(=O)c2c(ncn2C)n(C)c1=O | inactive
Nc1c(I)cc(I)c(C(=O)N(CCC(=O)O)c2ccccc2)c1I | inactive
Oc1ccccc1C=NCc1ccccc1 | inactive
CCCCCCCCCCCCCCCCCCO | inactive
C/C=C/C=N/NC(=O)c1ccncc1 | inactive
C[C@]12CCC(=O)C=C1CC[C@@H]1[C@@H]2[C@@H](O)C[C@@]2(C)[C@H]1CC[C@]2(O)C(=O)COC(=O)CCC(=O)O | inactive
COc1ccc(C2C(=O)c3ccccc3C2=O)cc1 | inactive
C[C@H]1C[C@H](O)c2ccsc2S1(=O)=O | inactive
COCCOCC(OC)OC | inactive
NC(=O)c1ncn([C@@H]2O[C@H](CO)[C@@H](O)[C@H]2O)c1O | inactive
O=C(O)c1ccc[n+]([O-])c1 | inactive
O=C(O)Cc1sc(-c2ccccc2)nc1-c1ccc(Cl)cc1 | inactive
Cc1ccnc(NS(=O)(=O)c2ccc(N)cc2)n1 | inactive
CCOC(=O)[C@H](CCc1ccccc1)N[C@@H](C)C(=O)N1[C@H](C(=O)O)C[C@H]2CCCC[C@@H]21 | inactive
NC(=O)NS(=O)(=O)c1ccc(N)cc1 | inactive
CC(=O)NC(=O)c1ccccc1O | inactive
NC(=O)n1c(O)c(C(=O)c2cccs2)c2cc(Cl)ccc21 | inactive
COc1cc2c3cc1Oc1cc(ccc1O)C[C@@H]1c4c(cc(OC)c(O)c4Oc4ccc(cc4)C[C@@H]3N(C)CC2)CC[N+]1(C)C | inactive
CS(=O)(=O)c1ccc([C@@H](O)[C@@H](CF)NC(=O)C(Cl)Cl)cc1 | inactive

assay: qHTS for Inhibitors of the Functional Ribonucleoprotein Complex (vRNP) of Lassa (LASV) Arenavirus: Viability assay - alamar blue signal for LASV Primary Screen (AID 1347083); details: cell viability, alamar blue fluorescence (LASV minigenome counter-screen); series mostly up to 57.5 µM; note: nearly all actives have a fitted effect of over 80% in size

SMILES | Potency
CO[C@@]1(NC(=O)CSC[C@@H](N)C(=O)O)C(=O)N2C(C(=O)O)=C(CSc3nnnn3C)CS[C@@H]21 | inactive
Nc1ncnc2c1ncn2[C@@H]1O[C@H](CO)[C@@H](O)[C@H]1O | inactive
COc1cc2c(Nc3ccc(Br)cc3F)ncnc2cc1OCC1CCN(C)CC1 | inactive
Cc1c[nH]c2ccccc12 | inactive
CC(=O)OCC(COC(C)=O)OC(C)=O | inactive
O=C(N[C@H](CO)[C@H](O)c1ccc([N+](=O)[O-])cc1)C(Cl)Cl | inactive
CN=C(NC#N)NCCSCc1nc[nH]c1C | inactive
C[N+](C)(C)CCCCCC[N+](C)(C)C | inactive
NS(=O)(=O)c1cc2c(cc1Cl)NC(CC1CCCC1)NS2(=O)=O (stereo not drawn) | inactive
CNC[C@H](O)[C@@H](O)[C@H](O)[C@H](O)CO | inactive
CC(=O)OC[C@H]1O[C@@H](OC(C)=O)[C@H](OC(C)=O)[C@@H]1OC(C)=O | inactive
NC(=O)NC1NC(=O)NC1=O (stereo not drawn) | inactive
CC[N+](CC)(CCNC(=O)C(=O)NCC[N+](CC)(CC)Cc1ccccc1Cl)Cc1ccccc1Cl | inactive
COc1ccc2c(c1)CCCC2=O | inactive
O=c1[nH]c(=O)n([C@H]2C[C@H](O)[C@@H](CO)O2)cc1I | inactive
CCN(CC)CCNC(=O)c1ccc(N)cc1 | inactive
Cc1cc(OI)c(C(C)C)cc1-c1cc(C(C)C)c(OI)cc1C | inactive
C[C@H](NC(CCc1ccccc1)C(=O)O)C(=O)N1CCC[C@H]1C(=O)O (stereo partly drawn) | inactive
CCCC(CCC)(C(=O)OCC)C(=O)OCC | inactive
CC(=O)OCC(=O)[C@@]1(OC(C)=O)[C@@H](C)C[C@H]2[C@@H]3C[C@H](F)C4=CC(=O)C=C[C@]4(C)[C@@]3(F)[C@@H](O)C[C@@]21C | inactive

SMILES | Potency
CCCCCCn1c(=O)c2c(ncn2C)n(C)c1=O | inactive
Nc1c(I)cc(I)c(C(=O)N(CCC(=O)O)c2ccccc2)c1I | inactive
Oc1ccccc1C=NCc1ccccc1 | inactive
CCCCCCCCCCCCCCCCCCO | inactive
C/C=C/C=N/NC(=O)c1ccncc1 | inactive
C[C@]12CCC(=O)C=C1CC[C@@H]1[C@@H]2[C@@H](O)C[C@@]2(C)[C@H]1CC[C@]2(O)C(=O)COC(=O)CCC(=O)O | inactive
COc1ccc(C2C(=O)c3ccccc3C2=O)cc1 | inactive
C[C@H]1C[C@H](O)c2ccsc2S1(=O)=O | inactive
COCCOCC(OC)OC | inactive
NC(=O)c1ncn([C@@H]2O[C@H](CO)[C@@H](O)[C@H]2O)c1O | inactive
O=C(O)c1ccc[n+]([O-])c1 | inactive
O=C(O)Cc1sc(-c2ccccc2)nc1-c1ccc(Cl)cc1 | inactive
Cc1ccnc(NS(=O)(=O)c2ccc(N)cc2)n1 | inactive
CCOC(=O)[C@H](CCc1ccccc1)N[C@@H](C)C(=O)N1[C@H](C(=O)O)C[C@H]2CCCC[C@@H]21 | inactive
NC(=O)NS(=O)(=O)c1ccc(N)cc1 | inactive
CC(=O)NC(=O)c1ccccc1O | inactive
NC(=O)n1c(O)c(C(=O)c2cccs2)c2cc(Cl)ccc21 | inactive
COc1cc2c3cc1Oc1cc(ccc1O)C[C@@H]1c4c(cc(OC)c(O)c4Oc4ccc(cc4)C[C@@H]3N(C)CC2)CC[N+]1(C)C | inactive
CS(=O)(=O)c1ccc([C@@H](O)[C@@H](CF)NC(=O)C(Cl)Cl)cc1 | inactive
